Activity calls are given as the source filed them.

This note sets out measurements from PubChem BioAssay.

The test system of experiment [1] is PRMT1 (protein arginine N-methyltransferase 1). The experiment in a line: small molecules binding arginine methyltransferase PRMT1 – biochemical, small-molecule microarray, 635 nm fluorescence, primary screen (AID 1088).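 Note: binding of Prmt1 protein to compounds spotted on small-molecule microarray slides.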 The conditions noted are these: higher = more signal.
Experiment [2] in a line: growth effects on S. cerevisiae YJM789 – YJM789 clinical isolate, OD600, 24 h, basal, primary screen (AID 1089).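 Note: growth of clinical yeast isolate S. cerevisiae YJM 789 seeded 1000 cells per well; test concentration not given here.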 The conditions noted are these: higher = more signal, called active from +8 up or from −8 down.
Experiment [3] is described as follows: S. pombe growth modifiers, basal conditions – strain 972, OD600, 24 h, no modulator, primary screen (AID 1090).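 Note: basal condition with compound alone and no growth modifier present; test concentration not given here.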 The conditions noted are these: S. pombe 972 growth, higher = more signal, called active from +8 up or from −8 down.
The nature of experiment [4]: budding yeast growth modifiers under rapamycin – strain BY4716, OD600, 96 h, primary screen (AID 1091). Note: test concentration not given here. The conditions noted are these: S. cerevisiae BY4716 + rapamycin, higher = more signal, called active from +8 up or from −8 down.
In experiment [5] the target is Torsin-1A-interacting protein 2 (Homo sapiens) (UniProt Q8NFQ8). The experiment in a line: small molecules binding lysate-expressed LULL1 – cell lysate, human LULL1 lysate, 635/667 nm fluorescence, primary screen (AID 1092).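 Note: probe is lysate of COS7 cells overexpressing human LULL1; score merges per-feature 667 nm fluorescence with signal-to-noise.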 The conditions noted are these: small-molecule microarray, hLULL1 lysate binding, 635 nm fluorescence; higher = more signal.
A short description of experiment [6]: optical density change of DRC41 E. coli – strain DRC41, OD650, 24 h, E. coli filamentation project, primary screen (AID 1093).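 Note: MC1000 strain lacking acrAB efflux and sulA so SOS filamentation is blocked; test concentration not given here.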 The conditions noted are these: E. coli DRC41 growth, higher = more signal, called active from +8 up or from −8 down.
Experiment [7] can be described thus: probe aLefty2 binding to arrayed compounds – biochemical, biotinylated probe, 635/667 nm fluorescence, primary screen (AID 1094).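 Note: score merges spot fluorescence near 667 nm with spot signal-to-noise ratio.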 The conditions noted are these: small-molecule microarray, higher = more signal.
In experiment [8] the test system is Noggin (protein binding on small-molecule microarray). The experiment in a line: small molecules binding Noggin protein – biochemical, 635/667 nm fluorescence, primary screen (AID 1095).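 Note: score merges 667 nm feature fluorescence with signal to noise over triplicate slides.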 The conditions noted are these: 635 nm fluorescence, higher = more signal.
For experiment [9], the target named is Neurogenic locus notch homolog protein 3 (Homo sapiens) (UniProt Q9UM47). The experiment in a line: small molecules binding NOTCH3 protein – biochemical, 635/667 nm fluorescence, primary screen (AID 1096). The conditions noted are these: small-molecule microarray, 635 nm fluorescence, higher = more signal.
Experiment [10] is described as follows: probe aEGFR binding to arrayed compounds – biochemical, biotinylated probe, 635/667 nm fluorescence, primary screen (AID 1097).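 Note: probe is a biotinylated anti-EGFR antibody binding compounds printed on slides; score combines fluorescence near 667 nm and signal to noise of each spot.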 The conditions noted are these: small-molecule microarray, higher = more signal.
The subject of experiment [11] is Plasmodium falciparum Sir2 (PF13_0152, Sir2A). The experiment in a line: Plasmodium falciparum Sir2A binding compounds – biochemical, small-molecule microarray, 635 nm fluorescence, primary screen (AID 1098).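 Note: score merges spot fluorescence intensity with its signal-to-noise ratio.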 The conditions noted are these: fluorescence 635 nm, higher = more signal.
Experiment [12] in a line: probe aDKK1 binding to arrayed compounds – biochemical, biotinylated probe, 635/667 nm fluorescence, primary screen (AID 1099).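 Note: score merges 667nm spot fluorescence with signal to noise across triplicate slides; reference of the scale not given here.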 The conditions noted are these: small-molecule microarray, higher = more signal.
A short description of experiment [13]: probe aCHRDL2 binding to arrayed compounds – biochemical, biotinylated probe, 635/667 nm fluorescence, primary screen (AID 1100). The conditions noted are these: small-molecule microarray, higher = more signal.
Experiment [14] is described as follows: change in splice reporter luminescence, either direction, cell-based, HEK293, spliceosome inhibition project, primary screen (AID 1101).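 Note: HEK293 cells carrying a splicing-competent luciferase reporter gene; test concentration not given here.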 The conditions noted are these: HEK293 splicing luciferase reporter, 24 h, higher = more signal, called active from +8 up or from −8 down. (A reporter such as luciferase makes a cellular process visible.)
The target of experiment [15] is Fibroblast growth factor 10 (Homo sapiens) (UniProt O15520). Description: compounds binding fibroblast growth factor 10 – biochemical, small-molecule microarray, 635 nm fluorescence, primary screen (AID 1102). The conditions noted are these: FGF10 binding, fluorescence 635 nm, higher = more signal.
For experiment [16], the system named is glycogen synthase kinase-3 (GSK3A per assay name; protocol says GSK3B). Description: compounds binding glycogen synthase kinase-3 – biochemical, small-molecule microarray, 635 nm fluorescence, GSK3A, primary screen (AID 1103). Note: the record names both GSK3A and GSK3B. The conditions noted are these: fluorescence 635 nm, higher = more signal.
In experiment [17] the target is Epidermal growth factor receptor (Homo sapiens) (UniProt P00533). The experiment in a line: compounds binding epidermal growth factor receptor – biochemical, small-molecule microarray, 635 nm fluorescence, primary screen (AID 1104).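 Note: score merges 667 nm emission intensity with spot signal to noise over triplicate slides.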 The conditions noted are these: EGFR binding, higher = more signal.
For experiment [18], the target named is Follistatin-related protein 3 (Homo sapiens) (UniProt O95633). Description: compounds binding follistatin-related protein 3 – biochemical, small-molecule microarray, 635 nm fluorescence, primary screen (AID 1105).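 Note: score merges emission near 667 nm and signal to noise per printed spot across three slides.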 The conditions noted are these: FSTL3 binding, higher = more signal.
Experiment [19] addresses Dickkopf-related protein 1 (Homo sapiens) (UniProt O94907). The experiment in a line: small molecules binding DKK1 protein – biochemical, small-molecule microarray, 635 nm fluorescence scan, primary screen (AID 1106).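 Note: score merges emission near 667 nm with signal to noise over three replicate slides.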 The conditions noted are these: higher = more signal.
Experiment [20] has as its system Inhibin beta A chain (activin A). Description: small molecules binding activin A – biochemical, small-molecule microarray, 635 nm fluorescence scan, primary screen (AID 1107).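 Note: mouse activin A protein probed at 4.33 µg/mL on printed slides; score merges bound-protein fluorescence near 667 nm with spot signal-to-noise.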 The conditions noted are these: INHBA, higher = more signal.

Torsin-1A-interacting protein 2 (Homo sapiens), sequence (Q8NFQ8 whole entry, looked up): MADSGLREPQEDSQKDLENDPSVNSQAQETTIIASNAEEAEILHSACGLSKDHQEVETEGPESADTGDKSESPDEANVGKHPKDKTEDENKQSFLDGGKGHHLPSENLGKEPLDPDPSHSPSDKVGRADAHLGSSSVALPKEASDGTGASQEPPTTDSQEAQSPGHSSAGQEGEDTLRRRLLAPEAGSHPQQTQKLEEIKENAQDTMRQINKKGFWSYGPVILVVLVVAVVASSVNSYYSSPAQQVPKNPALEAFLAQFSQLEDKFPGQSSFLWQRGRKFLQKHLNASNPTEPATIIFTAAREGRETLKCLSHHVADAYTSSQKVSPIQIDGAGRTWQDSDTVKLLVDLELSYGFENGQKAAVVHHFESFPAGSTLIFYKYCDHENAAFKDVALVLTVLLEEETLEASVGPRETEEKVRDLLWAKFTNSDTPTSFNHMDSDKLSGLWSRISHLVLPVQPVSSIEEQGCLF
Dickkopf-related protein 1 (Homo sapiens), sequence (O94907 whole entry, looked up): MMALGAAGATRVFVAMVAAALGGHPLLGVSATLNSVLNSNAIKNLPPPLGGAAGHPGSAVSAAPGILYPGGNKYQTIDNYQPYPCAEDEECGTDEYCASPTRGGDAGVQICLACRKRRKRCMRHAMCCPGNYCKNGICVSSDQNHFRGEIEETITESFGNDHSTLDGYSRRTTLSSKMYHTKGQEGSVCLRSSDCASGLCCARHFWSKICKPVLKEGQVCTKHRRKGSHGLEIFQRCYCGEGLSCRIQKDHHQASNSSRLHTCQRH
Follistatin-related protein 3 (Homo sapiens), sequence (O95633 whole entry, looked up): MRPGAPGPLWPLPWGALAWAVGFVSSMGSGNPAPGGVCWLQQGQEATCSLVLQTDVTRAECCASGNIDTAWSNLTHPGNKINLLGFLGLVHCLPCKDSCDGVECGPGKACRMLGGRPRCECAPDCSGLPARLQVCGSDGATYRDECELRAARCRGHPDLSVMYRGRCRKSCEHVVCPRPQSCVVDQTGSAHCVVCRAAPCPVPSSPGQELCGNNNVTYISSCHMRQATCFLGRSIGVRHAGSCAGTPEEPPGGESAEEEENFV
Epidermal growth factor receptor (Homo sapiens), sequence (P00533 whole entry, looked up): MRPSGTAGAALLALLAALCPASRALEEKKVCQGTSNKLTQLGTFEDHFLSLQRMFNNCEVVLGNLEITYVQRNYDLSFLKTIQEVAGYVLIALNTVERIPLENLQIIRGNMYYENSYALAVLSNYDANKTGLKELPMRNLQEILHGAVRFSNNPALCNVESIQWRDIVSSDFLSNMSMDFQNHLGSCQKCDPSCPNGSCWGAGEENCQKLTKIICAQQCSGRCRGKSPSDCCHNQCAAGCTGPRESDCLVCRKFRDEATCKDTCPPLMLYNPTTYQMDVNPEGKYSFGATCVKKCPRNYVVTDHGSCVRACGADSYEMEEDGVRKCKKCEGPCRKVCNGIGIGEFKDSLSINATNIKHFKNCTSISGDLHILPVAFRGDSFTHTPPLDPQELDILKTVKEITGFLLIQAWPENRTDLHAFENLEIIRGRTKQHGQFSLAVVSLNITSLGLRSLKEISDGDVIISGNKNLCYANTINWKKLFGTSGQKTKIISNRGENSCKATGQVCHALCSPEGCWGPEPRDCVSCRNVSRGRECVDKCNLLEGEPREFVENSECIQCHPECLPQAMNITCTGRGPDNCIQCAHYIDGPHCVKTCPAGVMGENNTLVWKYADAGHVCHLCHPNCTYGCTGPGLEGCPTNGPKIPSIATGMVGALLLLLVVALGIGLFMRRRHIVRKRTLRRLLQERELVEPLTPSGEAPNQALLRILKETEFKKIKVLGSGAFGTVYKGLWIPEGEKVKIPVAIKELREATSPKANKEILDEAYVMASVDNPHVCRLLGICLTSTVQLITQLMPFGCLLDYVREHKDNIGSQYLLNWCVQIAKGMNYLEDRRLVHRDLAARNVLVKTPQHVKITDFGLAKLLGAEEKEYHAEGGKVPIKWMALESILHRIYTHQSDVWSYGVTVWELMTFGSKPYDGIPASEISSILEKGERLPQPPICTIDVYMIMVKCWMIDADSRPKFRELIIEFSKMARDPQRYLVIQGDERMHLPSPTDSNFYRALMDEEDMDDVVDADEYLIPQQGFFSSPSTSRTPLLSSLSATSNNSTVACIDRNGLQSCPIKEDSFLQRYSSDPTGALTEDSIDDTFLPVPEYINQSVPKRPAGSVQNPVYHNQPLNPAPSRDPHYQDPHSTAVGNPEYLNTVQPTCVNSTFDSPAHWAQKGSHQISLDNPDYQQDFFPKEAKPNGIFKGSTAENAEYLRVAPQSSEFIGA
Fibroblast growth factor 10 (Homo sapiens), sequence (O15520 whole entry, looked up): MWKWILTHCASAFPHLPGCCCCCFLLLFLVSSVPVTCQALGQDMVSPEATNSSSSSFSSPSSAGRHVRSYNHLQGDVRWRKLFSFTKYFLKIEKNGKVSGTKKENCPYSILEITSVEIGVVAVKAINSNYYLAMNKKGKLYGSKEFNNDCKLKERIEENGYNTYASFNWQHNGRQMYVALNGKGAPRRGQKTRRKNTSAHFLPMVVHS
Neurogenic locus notch homolog protein 3 (Homo sapiens), sequence (Q9UM47 whole entry, looked up): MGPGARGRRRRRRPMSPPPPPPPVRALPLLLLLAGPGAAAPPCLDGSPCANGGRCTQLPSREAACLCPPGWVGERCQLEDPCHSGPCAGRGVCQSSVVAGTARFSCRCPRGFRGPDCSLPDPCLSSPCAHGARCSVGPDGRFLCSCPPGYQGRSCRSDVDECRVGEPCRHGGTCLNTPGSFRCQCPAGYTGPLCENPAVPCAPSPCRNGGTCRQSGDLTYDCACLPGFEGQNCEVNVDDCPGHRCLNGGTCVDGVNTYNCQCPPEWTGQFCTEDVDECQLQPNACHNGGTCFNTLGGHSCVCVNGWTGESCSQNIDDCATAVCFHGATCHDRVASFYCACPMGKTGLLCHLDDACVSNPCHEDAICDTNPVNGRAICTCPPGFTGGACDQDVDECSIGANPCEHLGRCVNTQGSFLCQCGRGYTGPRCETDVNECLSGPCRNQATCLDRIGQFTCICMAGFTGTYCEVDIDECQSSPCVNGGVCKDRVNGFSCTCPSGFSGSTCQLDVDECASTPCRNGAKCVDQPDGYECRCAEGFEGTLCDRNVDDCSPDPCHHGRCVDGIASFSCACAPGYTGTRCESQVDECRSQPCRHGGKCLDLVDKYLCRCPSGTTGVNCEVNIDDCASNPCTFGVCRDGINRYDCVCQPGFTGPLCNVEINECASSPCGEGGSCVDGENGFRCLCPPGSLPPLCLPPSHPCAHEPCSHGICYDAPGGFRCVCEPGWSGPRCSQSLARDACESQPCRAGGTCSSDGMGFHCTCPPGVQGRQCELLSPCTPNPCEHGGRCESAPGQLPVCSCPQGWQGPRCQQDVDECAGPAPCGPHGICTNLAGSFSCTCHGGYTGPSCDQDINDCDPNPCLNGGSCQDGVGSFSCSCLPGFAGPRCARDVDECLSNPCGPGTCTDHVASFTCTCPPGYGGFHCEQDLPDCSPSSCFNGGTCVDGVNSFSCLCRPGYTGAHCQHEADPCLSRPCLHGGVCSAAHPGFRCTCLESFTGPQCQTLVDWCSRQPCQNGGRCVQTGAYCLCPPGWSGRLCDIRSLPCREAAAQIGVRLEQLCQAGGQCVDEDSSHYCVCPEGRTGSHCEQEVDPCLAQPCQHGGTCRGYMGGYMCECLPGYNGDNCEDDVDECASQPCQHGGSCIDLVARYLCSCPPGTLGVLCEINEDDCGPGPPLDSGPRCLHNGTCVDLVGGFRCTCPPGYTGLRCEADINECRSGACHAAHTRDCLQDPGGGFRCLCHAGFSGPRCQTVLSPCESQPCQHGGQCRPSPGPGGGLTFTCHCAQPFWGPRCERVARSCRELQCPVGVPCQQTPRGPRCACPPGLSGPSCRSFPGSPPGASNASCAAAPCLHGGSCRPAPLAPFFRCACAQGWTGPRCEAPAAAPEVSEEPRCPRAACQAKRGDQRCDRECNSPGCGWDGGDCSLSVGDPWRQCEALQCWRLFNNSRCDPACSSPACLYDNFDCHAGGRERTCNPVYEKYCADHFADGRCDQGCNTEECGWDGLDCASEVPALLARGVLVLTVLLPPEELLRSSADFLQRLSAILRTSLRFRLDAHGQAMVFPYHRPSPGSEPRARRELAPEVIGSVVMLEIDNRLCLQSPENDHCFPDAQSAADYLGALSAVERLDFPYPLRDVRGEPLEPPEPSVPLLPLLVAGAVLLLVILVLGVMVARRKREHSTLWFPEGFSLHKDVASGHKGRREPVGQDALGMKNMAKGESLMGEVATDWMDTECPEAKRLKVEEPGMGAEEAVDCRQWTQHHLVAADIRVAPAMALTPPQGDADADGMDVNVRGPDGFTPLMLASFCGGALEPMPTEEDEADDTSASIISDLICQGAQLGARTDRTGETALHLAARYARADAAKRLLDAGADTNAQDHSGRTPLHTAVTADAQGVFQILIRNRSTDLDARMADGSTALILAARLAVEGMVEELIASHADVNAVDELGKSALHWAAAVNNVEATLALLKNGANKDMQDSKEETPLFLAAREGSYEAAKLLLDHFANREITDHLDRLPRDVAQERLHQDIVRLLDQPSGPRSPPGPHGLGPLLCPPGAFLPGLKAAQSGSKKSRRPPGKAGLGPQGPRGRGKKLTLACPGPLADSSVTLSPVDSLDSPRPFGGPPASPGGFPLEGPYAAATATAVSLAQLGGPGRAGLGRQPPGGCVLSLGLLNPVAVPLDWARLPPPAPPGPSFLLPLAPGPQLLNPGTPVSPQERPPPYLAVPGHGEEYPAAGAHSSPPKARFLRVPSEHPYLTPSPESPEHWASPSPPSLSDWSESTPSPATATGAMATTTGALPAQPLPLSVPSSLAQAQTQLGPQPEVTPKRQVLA

`C#CCCCON=C1[C@H]2CCn3c(=O)n(C)c(=O)n3[C@H]2[C@H](O)[C@@H]2O[C@H]12`: the composite z-score in experiment [1] was -0.677; in [5], -0.0133; in experiment [7], -0.132; in experiment [8], 1.18; in experiment [9] it was 0.891; in experiment [10], -0.148. Also, the composite z-score is 0.325 in [11]; -0.316 in experiment [12]; -0.548 in [13]; 0.478 in [15]; 0.832 in experiment [16]; 0.719 in experiment [17]. Besides, the composite z-score in [18] amounted to 0.938; in experiment [19] it was 0.811; in experiment [20], 0.213. For the same compound, the z-score in [2] is 0.516 (inactive); in experiment [3], -0.377 (inactive); in experiment [4], 0.658 (inactive); in experiment [6] it was -0.305 (inactive); in experiment [14] it was 0.0589 (inactive).

For the compound `C#CCCCON=C1C[C@@H](O)[C@@H](O)[C@@H]2[C@@H]3C(=O)N(CCC(=O)OCC)C(=O)[C@@H]3CC[C@H]12`, the composite z-score in experiment [1] is 1.48; in experiment [5], 1.28; in experiment [7], -0.104; in [8], 0.4; in [9], 1.1; in [10] it was -0.0419. Besides, the composite z-score in [11] is 1; in experiment [12], 0.286; in experiment [13], -0.491; in experiment [15] it was 0.628; in [16], 0.814; in experiment [17], 0.542. Further, the results for the composite z-score in experiment [18], in experiment [19] and in [20] were 1.16, 0.389 and -0.422, respectively. In addition, the z-score is -1.64 (inactive) in experiment [2]; -1.32 (inactive) in experiment [3]; -0.947 (inactive) in experiment [4]; 0.299 (inactive) in experiment [6]; -1.79 (inactive) in experiment [14].

In the case of `O=C1[C@H]2[C@H]3[C@H](O)[C@H](O)CC(=NOCc4ccccc4)[C@H]3CC[C@H]2C(=O)N1Cc1ccc2c(c1)OCO2`, the composite z-score in experiment [1] was 0.437; in experiment [5] it was 1.1; in experiment [7], -0.0766; in [8], 0.273; in experiment [9], 0.546; in experiment [10], 0.0102. For the same compound, the composite z-score in experiment [11] was 0.297; in experiment [12], -0.208; in experiment [13], -0.424; in [15] it was 0.322; in [16] it was 0.238; in experiment [17], 0.338. The composite z-score in experiment [18] was determined as 0.534; in experiment [19], 0.582; in experiment [20], 0.157. In addition, the z-score in experiment [2] was -0.627 (inactive); in [3] it was -0.674 (inactive); in [4] it was -1.53 (inactive); in experiment [6], 1.26 (inactive); in experiment [14], 0.889 (inactive).

Take `COc1ccc(COC(=O)NN=C2C[C@@H](O)[C@@H](O)[C@@H]3[C@@H]4C(=O)N(c5cccc(Oc6ccccc6)c5)C(=O)[C@@H]4CC[C@@H]23)cc1`: the composite z-score in experiment [1] was -0.184; in experiment [5] it was 0.624; in [7] it was 0.162; in experiment [8], -0.516; in [9], -0.732; in experiment [10] it was -0.0953. The composite z-score in experiment [11] is -0.0785; in experiment [12], 0.557; in experiment [13], 1.28; in [15], -0.518; in experiment [16], -1.2; in experiment [17], -0.322. Besides, the results for the composite z-score in experiment [18], in [19] and in experiment [20] were -1.07, -0.89 and 0.247, respectively. In addition, the z-score in [2] is 1.15 (inactive); in experiment [3], 0.897 (inactive); in experiment [4] it was 0.752 (inactive); in [6], 0.301 (inactive); in [14], -0.161 (inactive).

Take `COc1cccc([C@H]2Oc3ccc(OC)cc3C(=NO[C@H](C)c3cn([C@H](CO)Cc4ccccc4)nn3)[C@@H]2O)c1`: the composite z-score is 0.203 in [1]; 0.202 in [5]; -0.126 in [7]; 0.259 in [8]; -0.657 in [9]; -0.188 in experiment [10]. Moreover, the composite z-score in [11] is -0.42; in [12], -0.561; in [13] it was -0.0229; in experiment [15], 0.0546; in experiment [16], -0.617; in experiment [17], -0.0537. Moreover, the figures for the composite z-score in experiment [18], in experiment [19] and in [20] were -0.0403, -0.28 and 0.548, respectively. Besides, the z-score is -1.77 (inactive) in experiment [2]; 0.226 (inactive) in experiment [3]; -1.21 (inactive) in [4]; 0.928 (inactive) in [6]; 0.397 (inactive) in experiment [14].
